# From article PMC5540273 (PLoS ONE, 2017)
# Test system: MYLK
# Settings: concentration: 1 μM, replicates: in singlicate; n = 1
# 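Further: KINOMEscan kinase panel screen.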
row,Structure (SMILES),%Inh [%]
1,Cl.Nc1ncnc2occ(-c3ccc(NC(=O)Nc4cc(C(F)(F)F)ccc4F)cc3)c12 [SB-707548],21
2,Fc1ccc(-c2ncn(CCCN3CCOCC3)c2-c2cccnc2)cc1 [SB-211743],0
3,CCCCCc1nc2c(N)ncnc2n1CCCCC [SKF-97255],17
4,c1ccc(-c2cc(-c3c[nH]nc3-c3ccccn3)ccn2)cc1 [GW576604],6
5,COc1ccc(Nc2nccc(N3CCC(NC(=O)Nc4cccc(C(C)=O)c4)C3)n2)cc1 (stereo not shown) [GSK1379731],0
6,CCc1nc(-c2cccc(C)c2)c(-c2ccnc(NCc3ccccc3)c2)s1,0
7,COC(=O)Nc1nc2cc(Oc3ccc(NC(=O)Nc4cc(F)ccc4F)cc3)ccc2[nH]1.Cl [GW701424],0
8,CN1c2ccc(CNc3ccc(F)cc3)cc2-c2c(cnn2C)S1(=O)=O,4
9,O=C(NCCCN1CCOCC1)c1cccc(Nc2nccc(Nc3ccc(Oc4ccccc4)cc3)n2)c1 [GW663929],0
10,N#Cc1c(N2CCOCC2)sc(-c2ccn[nH]2)c1-c1ccc(Cl)cc1,23
11,O=C1Cc2cc(Nc3nc(NCc4cccc(S(=O)(=O)C(F)(F)F)c4)ncc3C(F)(F)F)ccc2N1,2
12,[2H]C([2H])(c1cccc(C(F)(F)F)c1C)n1ccn2c(=O)nc(N3CCOCC3)cc12 [GSK2336394],12
13,COc1cc2c(cc1OCCN1CCN(C)CC1)ncc1c3ccc(C#N)cc3[nH]c21,26
